{"source": "PubChem BioAssay (NCATS)", "note": "Records with an inconclusive call do not appear. Active and inactive are the calls of the source. Calls come from the whole dose curve; as a rule, active = well fitted inhibition curve with a large enough effect; inconclusive = small, poorly fitted or top-dose-only effect; inactive = no such curve, though single readings can be large or run the other way. Starred links: 1 amine or outer side, 2 acyl side, 3 side chain; linkers in the order of their positions; H or OH if unused. Positions of bridges follow the written chain, without caps; N, C: chain ends. Non-standard residues stand in square brackets, D forms with d. Residues, ends and D or L forms follow the SMILES beside them. Chains are numbered I, II in the order given. Actinocin(9to1) = Cc1c2oc3c(C)ccc(C(=O)[*:1])c3nc-2c(C(=O)[*:2])c(N)c1=O; NMeV = CN[CH](C(=O)O)C(C)C; Sar = CNCC(=O)O", "data": [{"assay": "BET inhibitor-based combinations targeting novel dependencies in MECOM-rearranged (r) AML: HNT-34 cell line (AID 2202234); note: nearly all actives have a fitted effect of over 35% in size; note: potency is the fitted concentration of half-maximal effect", "settings": "HNT-34 AML viability, CellTiter-Glo luminescence, 48 h; series mostly up to 46 µM", "in_short": "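Each compound is tested in an 11-point concentration series against 500 seeded cells/well for 48 hr. The luminescent viability signal is normalized to DMSO and blank wells, then reduced to AUC and a cell-line-centred Z-AUC.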", "values": [{"smiles": "Clc1ccc(-c2nc3sccn3c2/C=N/OCc2ccc(Cl)c(Cl)c2)cc1", "Potency": "inactive"}, {"smiles": "CCCN(CCC)C(=O)C1=Cc2ccc(-c3ccc(C(=O)N4CCCC4)cc3)cc2N=C(N)C1", "Potency": "18.6 µM (active)"}, {"smiles": "CC(C)(O)C1CCC(Nc2ccc3ncc(-c4cccc(C(F)(F)F)c4)n3n2)CC1", "note": "(stereo not drawn)", "Potency": "6.61 µM (active)"}, {"smiles": "COc1ccc2[nH]c3c(c2c1)CCN[C@]31CS[C@@H]2c3c(OC(C)=O)c(C)c4c(c3[C@H](COC1=O)N1[C@@H]2[C@H]2c3c(cc(C)c(OC)c3O)C[C@@H]([C@@H]1O)N2C)OCO4", "Potency": "0.0034 µM (active)"}, {"smiles": "COC(=O)Nc1nc2ccc(C(=O)c3ccccc3)cc2[nH]1", "Potency": "0.263 µM (active)"}, {"smiles": "COc1cc(C(N)=O)ccc1NC(=O)[C@@H]1N[C@@H](CC(C)(C)C)[C@@]2(C(=O)Nc3cc(Cl)ccc32)[C@H]1c1cccc(Cl)c1F", "Potency": "0.148 µM (active)"}, {"smiles": "CCOC(=O)c1c(CSc2ccccc2)n(C)c2cc(Br)c(O)c(CN(C)C)c12", "Potency": "11.8 µM (active)"}, {"smiles": "CC/C(=C(/c1ccc(O)cc1)c1ccc(OCCNC)cc1)c1ccccc1", "Potency": "23.5 µM (active)"}, {"smiles": "COc1ccc2c(c1)c(C1=C(c3c[nH]c4ccccc34)C(=O)NC1=O)cn2CCCN(C)C", "Potency": "16.6 µM (active)"}, {"smiles": "CC(C)(C)C[C@H]1N[C@@H](C(=O)NC2CCC(O)CC2)[C@H](c2cccc(Cl)c2F)[C@@]12C(=O)Nc1cc(Cl)ccc12", "note": "(stereo partly drawn)", "Potency": "0.934 µM (active)"}, {"smiles": "COc1cc(C(=O)NC(N)=Nc2ccc(C)c(NC(=O)c3ccc(-c4ccccc4)cc3)c2)cc(OC)c1OC", "Potency": "18.6 µM (active)"}, {"smiles": "Cc1cc2cc(Oc3ccnc(Nc4cccc(CS(=O)(=O)NCCN(C)C)c4)n3)ccc2[nH]1", "Potency": "13.2 µM (active)"}, {"smiles": "C[C@@H](O)[C@@H]1NC(=O)[C@H](CCCCN)NC(=O)[C@@H](Cc2c[nH]c3ccccc23)NC(=O)[C@H](Cc2ccccc2)NC(=O)[C@@H](NC(=O)[C@H](N)Cc2ccccc2)CSSC[C@@H](C(=O)N[C@H](CO)[C@@H](C)O)NC1=O", "Potency": "inactive"}, {"smiles": "CC1(C)CCC2(CC1)N[C@@H](C(=O)N[C@@H]1CC[C@@H](C(N)=O)OC1)[C@H](c1ccnc(Cl)c1F)[C@]21C(=O)Nc2cc(Cl)ccc21", "Potency": "0.16 µM (active)"}, {"smiles": "CN1C(=O)[C@@H](NC(=O)c2n[nH]c(Cc3ccccc3)n2)COc2ccccc21", "Potency": "inactive"}, {"smiles": "CC(C)(O)CC[C@@H](O)[C@](C)(O)[C@H]1CC[C@@]2(O)C3=CC(=O)[C@@H]4C[C@@H](O)[C@@H](O)C[C@]4(C)[C@H]3CC[C@]12C", "Potency": "inactive"}, {"smiles": "N#Cc1ccc(-c2c(-c3ncn[nH]3)sc(N3CCOCC3)c2C#N)c(F)c1", "Potency": "10.5 µM (active)"}, {"smiles": "CC(C)C[C@H](NC(=O)c1cc2ccccc2s1)C(=O)N1CCN(C(=O)[C@H](CO)NS(=O)(=O)c2ccc(Cl)cc2Cl)CC1", "Potency": "26.3 µM (active)"}, {"smiles": "CNc1nc(-c2ccc3c(N)n[nH]c3c2)cc(N2C[C@@H](C(=O)NC3CCCCC3)CC[C@H]2C)n1", "Potency": "13.2 µM (active)"}, {"smiles": "OC1CCC(Oc2cccc3cnc(Nc4ccc5nc[nH]c5c4)nc23)CC1", "note": "(stereo not drawn)", "Potency": "0.934 µM (active)"}, {"smiles": "Cc1cc(C)c(CNC(=O)c2cc(-c3ccc(N4CCN(C)CC4)nc3)cc3c2c(C)cn3C(C)C)c(=O)[nH]1", "Potency": "23.5 µM (active)"}, {"smiles": "C[C@]12CCCN1CC1=NNC(=O)c3cc(F)cc4[nH]c2c1c34", "Potency": "5.9 µM (active)"}, {"smiles": "N#Cc1c(N)nc(N)nc1N[C@H](c1nc2c(F)ccc(Cl)c2c(=O)n1-c1cccnc1)C1CC1", "Potency": "16.6 µM (active)"}, {"smiles": "Cc1ccc(-c2nn(C(C)(C)CNC(=O)c3ccncc3)c3ncnc(N)c23)cc1", "Potency": "8.33 µM (active)"}, {"smiles": "CC(C)Oc1ccc(-c2nn([C@@H](C)c3oc4ccc(F)cc4c(=O)c3-c3cccc(F)c3)c3ncnc(N)c23)cc1F", "Potency": "20.9 µM (active)"}, {"smiles": "Cc1c(-c2c(-c3ccc(F)o3)sc3ncnc(O[C@@H](Cc4ccccc4OCc4ccnn4CC(F)(F)F)C(=O)O)c23)ccc(OCCN2CCN(C)CC2)c1Cl", "Potency": "0.332 µM (active)"}, {"smiles": "CC(C)n1c(/C=C/[C@H](O)C[C@H](O)CC(=O)O)c(-c2ccc(F)cc2)c2ccccc21", "Potency": "8.33 µM (active)"}, {"smiles": "Cc1c2oc3c(C)ccc(C(=O)NC4C(=O)NC(C(C)C)C(=O)N5CCCC5C(=O)N(C)CC(=O)N(C)C(C(C)C)C(=O)OC4C)c3nc-2c(C(=O)NC2C(=O)NC(C(C)C)C(=O)N3CCCC3C(=O)N(C)CC(=O)N(C)C(C(C)C)C(=O)OC2C)c(N)c1=O", "note": "(stereo not drawn) (I: TVP[Sar][NMeV] / II: TVP[Sar][NMeV]; ester I:1-I:C, II:1-II:C; linker I:N-II:N via Actinocin(9to1); configuration not given here)", "Potency": "0.0057 µM (active)"}]}]}
